Test systems include T-47D breast; BT-549 breast; MDA-MB-435 melanoma; SW-620 colon; MCF7 breast; HCT-116 colon; HCC-2998 colon; KM12 colon.
Holding throughout (assay): NCI-60 one-dose screen, 48 h (100 = growth as untreated, 0 = no growth, -100 = all killed)
What all share (details): 10 µM unless noted

SMILES strings stand for the structures. Compounds without any hit were thinned out: in the full panel of roughly 83,000, 20% have a hit.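 48-hour exposure, single concentration, 96-well plates; percent growth endpoint where 0 means no net growth. Active: below 10.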 Unmarked numbers belong to inactive results. Calls of active or inactive are those of the source.

Turning to `CCOc1ccc(C(=O)NCC(C)C)cc1`, the growth in the experiment on T-47D breast was 89.1%; in the experiment on BT-549 breast it was 98.3%; in the experiment on MDA-MB-435 melanoma, 96.8%; with SW-620 colon, 91.7%; in the experiment on MCF7 breast, 93.5%; in the experiment on HCT-116 colon, 101%. Further, the values for the growth in the experiment on HCC-2998 colon and in the experiment with KM12 colon were 114% and 101%, respectively.
In the case of `CN1CCN(C(=S)S)CC1`, the growth is 93% in the experiment on T-47D breast; 108% with BT-549 breast; 109% with MDA-MB-435 melanoma; 114% in the experiment with SW-620 colon; 99.3% with MCF7 breast; 107% with HCT-116 colon. Also, the growth in the experiment with HCC-2998 colon and in the experiment with KM12 colon was 107% each time.
For `Cc1cc(Cl)cc(Cc2cc(Cl)cc(C)c2O)c1O`, the growth in the experiment on T-47D breast is 14%; with BT-549 breast it was 1.21% (active); with MDA-MB-435 melanoma, -10.5% (active); in the experiment with SW-620 colon it was 14%; in the experiment on MCF7 breast, 22.4%; in the experiment on HCT-116 colon it was 8.46% (active). Moreover, the growth is 13.1% in the experiment with HCC-2998 colon and -5.92% (active) with KM12 colon.
For `CCC(/C=C\C(C)=O)CC`, the growth with T-47D breast was 101%; in the experiment with BT-549 breast it was 103%; with MDA-MB-435 melanoma it was 100%; with SW-620 colon, 99%; with MCF7 breast it was 105%; in the experiment with HCT-116 colon it was 97.3%. Moreover, the results for the growth with HCC-2998 colon and with KM12 colon were 106% and 105%, respectively.
Consider `Cc1ccc(Cc2ccc(C)cc2)cc1`, for which the growth is 101% in the experiment on T-47D breast; 91.2% in the experiment with BT-549 breast; 97.5% with MDA-MB-435 melanoma; 102% in the experiment on SW-620 colon; 99.4% in the experiment with MCF7 breast; 107% in the experiment on HCT-116 colon. For the same molecule, the growth is 100% in the experiment on HCC-2998 colon and 99.4% in the experiment on KM12 colon.
As for `N#Cc1ccc(OC(=O)Nc2cc(Cl)cc(Cl)c2)cc1`, the growth is -12.2% [100 µM] (active) in the experiment with T-47D breast; -27.1% [100 µM] (active) with BT-549 breast; -9.08% [100 µM] (active) in the experiment with MDA-MB-435 melanoma; 4.92% [100 µM] (active) in the experiment with SW-620 colon; -25.7% [100 µM] (active) in the experiment on MCF7 breast; -62.7% [100 µM] (active) in the experiment with HCT-116 colon. The growth with HCC-2998 colon was -8.43% [100 µM] (active); in the experiment on KM12 colon, -15% [100 µM] (active).
`C[n+]1c(/C=C\C=C\N2CCCCC2)sc2ccccc21`: the growth with T-47D breast is 5.32% (active); with BT-549 breast, 1.35% (active); with MDA-MB-435 melanoma, -1.72% (active); in the experiment on SW-620 colon, 12.5%; in the experiment with MCF7 breast, 4.75% (active); in the experiment with HCT-116 colon, -24.5% (active). The growth in the experiment with HCC-2998 colon was 14%; with KM12 colon, -11% (active).
Regarding `CCOC(=O)CNC`, the growth is 97.2% in the experiment on T-47D breast; 109% in the experiment with BT-549 breast; 98.7% in the experiment on MDA-MB-435 melanoma; 98.2% in the experiment on SW-620 colon; 93.8% in the experiment on MCF7 breast; 108% in the experiment on HCT-116 colon. Also, the growth with HCC-2998 colon is 96%; in the experiment on KM12 colon, 107%.
In the case of `COc1ccc(C2CC(c3ccccc3)=Nc3ccccc3S2)cc1` (centres undefined), the growth with T-47D breast is 84.1%; in the experiment with BT-549 breast, 91.6%; in the experiment on MDA-MB-435 melanoma, 98.8%; in the experiment on SW-620 colon, 98.4%; with MCF7 breast it was 78.7%; with HCT-116 colon, 88.7%. In addition, the figures for the growth in the experiment with HCC-2998 colon and in the experiment with KM12 colon were 111% and 87.4%, respectively.
Regarding `CC(C)N1CC(=O)N2CSCC2C1=O` (centres undefined), the growth is 108% with T-47D breast; 110% in the experiment with BT-549 breast; 105% in the experiment on MDA-MB-435 melanoma; 102% with SW-620 colon; 98.7% in the experiment with MCF7 breast; 112% in the experiment on HCT-116 colon. Besides, the growth with HCC-2998 colon is 102%; in the experiment with KM12 colon, 98%.
As for `Nc1nc(N)nc(N2CCCCC2)n1`, the growth in the experiment with T-47D breast is 101%; in the experiment with BT-549 breast, 106%; in the experiment on MDA-MB-435 melanoma, 115%; in the experiment on SW-620 colon it was 106%; with MCF7 breast it was 104%; in the experiment with HCT-116 colon, 106%. For the same molecule, the growth with HCC-2998 colon was 106%; in the experiment on KM12 colon, 101%.
For the molecule `CN(C)CCOC(=O)Nc1ccc(Cc2ccc(NC(=O)OCCN(C)C)cc2)cc1`, the growth is 105% [100 µM] in the experiment with T-47D breast; 68.3% [100 µM] with BT-549 breast; 76.4% [100 µM] in the experiment on MDA-MB-435 melanoma; 85.8% [100 µM] in the experiment with SW-620 colon; 44.9% [100 µM] with MCF7 breast; 36.5% [100 µM] in the experiment with HCT-116 colon. For the same molecule, the growth with HCC-2998 colon is 46.2% [100 µM]; in the experiment on KM12 colon, 78.8% [100 µM].
For the molecule `Cc1[nH]n(-c2ccccc2)c(=O)c1C=NC(=S)C(N)=S`, the growth in the experiment with T-47D breast is 102%; in the experiment on BT-549 breast, 108%; in the experiment on MDA-MB-435 melanoma, 109%; with SW-620 colon, 104%; in the experiment on MCF7 breast it was 100%; in the experiment with HCT-116 colon, 89.5%. The figures for the growth with HCC-2998 colon and in the experiment on KM12 colon were 102% and 103%, respectively.
As for `CCC(C)C1CCC(O)CC1` (centres undefined), the growth in the experiment with T-47D breast was 104%; in the experiment with BT-549 breast it was 98.5%; in the experiment on MDA-MB-435 melanoma, 103%; in the experiment on SW-620 colon, 107%; in the experiment with MCF7 breast it was 100%; with HCT-116 colon, 101%. Also, the figures for the growth with HCC-2998 colon and in the experiment on KM12 colon were 107% and 105%, respectively.
In the case of `CN(C)c1ncnc2c1cnn2C`, the growth in the experiment on T-47D breast was 88.2%; in the experiment with BT-549 breast it was 99.9%; with MDA-MB-435 melanoma, 103%; in the experiment on SW-620 colon, 98.7%; with MCF7 breast, 94%; in the experiment with HCT-116 colon, 105%. Moreover, the values for the growth with HCC-2998 colon and with KM12 colon were 98% and 104%, respectively.
With `O=C(c1ccc(Cl)cc1)N1CCCCC1`, the growth with T-47D breast is 91.5%; in the experiment on BT-549 breast, 105%; in the experiment with MDA-MB-435 melanoma, 101%; in the experiment with SW-620 colon, 99.8%; in the experiment with MCF7 breast, 92.9%; in the experiment on HCT-116 colon, 99.9%. Moreover, the growth in the experiment on HCC-2998 colon was 107%; with KM12 colon, 106%.
Turning to `Nc1nc2nnc(-c3ccccc3)c(-c3ccccc3)n2n1`, the growth is 84.7% in the experiment on T-47D breast; 103% in the experiment on BT-549 breast; 106% in the experiment with MDA-MB-435 melanoma; 97.9% in the experiment on SW-620 colon; 98.7% in the experiment with MCF7 breast; 102% with HCT-116 colon. The figures for the growth with HCC-2998 colon and in the experiment with KM12 colon were 93.1% and 132%, respectively.
Consider `O=C1NC(=O)/C(=C\c2ccncc2)N1`, for which the growth is 101% in the experiment on T-47D breast; 99.5% with BT-549 breast; 96% in the experiment with MDA-MB-435 melanoma; 99% with SW-620 colon; 94.9% in the experiment with MCF7 breast; 89.6% in the experiment with HCT-116 colon. Further, the growth with HCC-2998 colon is 133%; in the experiment on KM12 colon, 86.9%.

The values above are taken from PubChem BioAssay (NCI).
